# Compound activity as filed in PubChem BioAssay.
# TWEAK-Fn14 inh = inhibitors of TWEAK-Fn14 signaling, primary screen, luciferase reporter cells, uHTS; TWEAK-stimulated Fn14 reporter cells, luciferase luminescence, 8 h; inhibition, % at 10 µM; 2% of 360,000 active; in the data active means inhibition above about 50%
# aSyn 5UTR inh = MLPCN primary screen, SNCA 5' untranslated region; alpha-synuclein 5'UTR reporter, inhibitor activity; inhibition, % (tested at 7.5 µM); 0.82% of 300,000 active; in the data active means inhibition above about 60%;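 further: H4 neuroglioblastoma cells stably carrying SNCA 5'UTR luciferase fusion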
# HSP90 inh = HSP90 inhibitors, primary screen, cell lysate, luminescence; AID 1789, 2009; inhibition, % at 5.6 µM; Rabbit reticulocyte lysate, luciferase refolding luminescence, 3 h; Heat shock protein HSP 90 (rabbit reticulocyte lysate; luciferase refolding); 0.91% of 290,000 active;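 active means inhibition above the screen-wide mean plus 3 SD, computed separately per campaign, cut at about 16% in these data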;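 further: inhibitors lower the luminescence because luciferase stays unfolded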
# C8 TRAIL sens = viability loss with TRAIL in NB7+C8 cells, primary screen, TRAIL sensitizer project, cell-based, ATPlite luminescence; 1% of 360,000 active; inhibition (viability loss, TRAIL sensitization), % at 10 µM;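 active means compounds causing at least 50% loss of cell viability in the single-dose screen, relative to plate controls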
# TROY signal inh = inhibitors of TROY-driven NF-kB signaling, primary screen, Q293 LMP1-TROYcd cells, NF-kB luciferase, uHTS; 0.98% of 360,000 active; Q293 LMP1-TROYcd NF-kB luciferase reporter, 4 h; inhibition, % at 10 µM;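 active means compounds whose plate-normalised and pattern-corrected inhibition of the luciferase reporter signal at the single screening dose is 50% or more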
# HIF-2a block = HIF-2a reporter inhibitors, primary screen, luminescence, 786-0 RCC cells. 786-0 RCC cells HIF-2a reporter, luciferase luminescence, overnight. inhibition, % at 18.8 µM. 0.72% of 360,000 active;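 active means inhibition of the luminescence signal of 40% or more relative to plate controls, in a single-dose primary screen at 18.75 µM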
# Numbers stand for hits; i = inactive; nt = not tested or not shown. Hits are enriched below; roughly 3.9% of the tested compounds scored in any of these assays.
SMILES,TWEAK-Fn14 inh,aSyn 5UTR inh,HSP90 inh,C8 TRAIL sens,TROY signal inh,HIF-2a block
Fc1ccccc1/C=N/Nc1nc(-c2ccccn2)nc2ccccc12,nt,81,i,nt,nt,nt
O=C(O)c1ccc(OCCCCCCOC2CCCCO2)cc1 (configuration not stated),i,i,i,i,i,i
CCOC(=O)C(C(=O)OCC)c1cc(Br)c2noc3c2c1C(=O)c1ccccc1-3,i,i,i,93,i,i
Cc1ccc(-c2cc(NC(=O)CCl)n(-c3ccccc3)n2)cc1,i,i,i,i,i,i
O=C(Nc1ccc(CN2CCOCC2)cc1)c1ccc(-c2ccc(Br)cc2)o1,i,i,i,i,53,i
Oc1c(C=Nc2ccccc2Cl)[nH]c2ccccc12,i,i,i,i,52.1,i
COc1cccc(/C=N/Nc2ccc([N+](=O)[O-])cn2)c1O,89,102,i,60,56,78
COc1cc2c3nnc(-c4ccc(F)cc4)c-3cn(Cc3cccc(C)c3)c2cc1OC,i,i,i,59,i,i
CCOc1ccc(NS(=O)(=O)c2cc(C(=O)N3CCCC3)ccc2Cl)cc1,i,i,nt,i,i,i
O=C(CC1C[C@H](C(=O)N2CCCCC2)[C@@]2(CCc3ccccc3)c3[nH]c4ccccc4c3CCN2C1=O)NCc1cccc(C(F)(F)F)c1 (some centres not stated),i,nt,nt,i,i,i
COc1ccc(N2C(N)=NC(N)=NC2(C)C)cc1,i,81,i,82,i,i
COc1ccc(-c2cc(=O)n(CCC#N)[nH]2)cc1,i,i,65,i,i,i
Cc1cccc(CN2CCN(C3CN(Cc4cn(Cc5ccccc5C(F)(F)F)nn4)S(=O)(=O)C3)CC2)c1 (configuration not stated),i,nt,nt,i,i,i
COc1ccccc1C(=O)Nc1nc(-c2cccs2)c(NC(C)=O)s1,i,i,i,50.8,i,i
O=C(Nc1ccc(N2CCN(c3ccc(C(F)(F)F)cn3)CC2)nc1)c1cccs1,i,i,i,i,i,i
CC(C)C[C@@H]1CC2=C(C(=O)OC(C)(C)O2)[C@H](c2ccc(Cl)cc2)O1,i,nt,nt,i,i,i
COc1ccccc1CNc1nc(NCc2ccc(C)cc2C)c2sccc2n1,i,nt,nt,i,i,i
Cc1sc2ncnc(N3CCC(C(=O)N(C)CC(=O)Nc4cccc(F)c4)CC3)c2c1C,65.0,nt,nt,i,i,i
COC(=O)c1ccc2nc(-c3ccccc3)c(Cc3ccccc3OC)n2c1,i,nt,nt,i,i,i
O=C(OCC(=O)N1CCOCC1)c1cncc(Br)c1,i,nt,nt,i,i,i
C/C(=N\Nc1nc2c(s1)CCCC2)c1ccccc1,i,i,16.4,i,i,i
Cc1nn(-c2ccccc2)c(/N=C/c2ccc(O)cc2)c1-c1ccccc1,i,i,i,52.8,i,i
O=C(c1ccc(Cl)cc1)C(CN1CCCC1)c1ccccc1 (configuration not stated),58,i,i,i,i,i
CC(=O)c1cccc(NC(=O)c2cccc3c(-c4cccnc4)coc23)c1,58,nt,nt,i,i,i
CCC(=O)N1CCCC1(C)C(=O)Nc1ccc2scnc2c1 (configuration not stated),i,nt,nt,i,i,i
CCOC1=C2[C@H](c3ccc(Cl)cc3)N(S(=O)(=O)c3ccc(C)cc3)C[C@H]2n2c(=O)n(-c3ccccc3)c(=O)n2C1,i,nt,nt,i,i,i
CCOC(=O)N1CCN(S(=O)(=O)c2ccc(C(=O)NNc3nc4ccc(Cl)cc4s3)cc2)CC1,i,67,i,i,i,i
Cn1ccc2c(-c3cccc(C=O)c3F)cc3c(c21)C1CCC3C1 (configuration not stated),51,nt,nt,i,55,i
O=[N+]([O-])c1ccc(O)c(/C=N/n2cnnc2)c1,i,i,i,i,i,i
